Assay results from the supplement of paper PMC6555819.

Columns and labels:
Test in all cases: PBM binding z-score (relative to random genomic background probes); higher = stronger binding; sequences stand for … in GC…GCGATTGACAGCGTAGAATGAAGG
[1] = system: RARb homodimer (NR concentration 270 nM)
Outline: (§1)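 Ligand-free nuclear receptor dimers were bound for 1 h to custom Agilent 4×180K protein-binding microarrays. Detection used antibodies against each partner (one per run). Binding z-scores rest on regression-normalized fluorescence, with random background probes as the reference.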

[2] = system: RARg:RXRa (NR concentration 270 nM, RXRa partner concentration 90 nM)
Outline: as §1

[3] = system: RARg homodimer (NR concentration 270 nM)
Outline: as §1

[4] = system: RXRa DBDmut IVT, anti-RXR (DBD mutation: RXRa K156A/R161A, NR concentration 90 nM)
Outline: as §1

[5] = system: RXRa homodimer (NR concentration 180 nM)
Outline: as §1

[6] = system: THRa:RXRa (NR concentration 90 nM, RXRa partner concentration 90 nM)
Outline: as §1

[7] = system: THRa homodimer (NR concentration 90 nM)
Outline: as §1

[8] = system: VDR homodimer (NR concentration 270 nM)
Outline: as §1

Sequence | PBM binding z-score [1] | PBM binding z-score [2] | PBM binding z-score [3] | PBM binding z-score [4] | PBM binding z-score [5] | PBM binding z-score [6] | PBM binding z-score [7] | PBM binding z-score [8]
GCTGCTAGGTCCACTGATGGTCAGCTAAAGCTCG | 0.602 | -0.251 | -0.0766 | 0.741 | -0.741 | -0.256 | -0.767 | -0.434
TAGTCTAGGTCATGGGCCAGTATACCACGCGAAC | 3.09 | 4.03 | 4.4 | 0.663 | 3.44 | 3.3 | 2.25 | 0.773
TCTCGGAGGACACGAATGTCAGAGCTTTCCAGAG | 0.771 | 0.642 | 1.42 | 0.518 | 0.168 | 1.23 | 0.52 | -0.491
TCATATAGGTGAATGCTAGGTGAAAGTCCGATCT | 0.945 | 1.54 | 0.61 | 1.39 | 0.992 | 2.06 | 0.5 | -0.483
GATACAGGGTCAAAGCCAGAGTACGCGTATTGAT | 2.86 | 5.42 | 4.41 | 3.04 | 5.84 | 3.25 | 0.312 | 2.99
CGTCAAAGTTCAACTAAGGTAACGCAAAGCACGC | 4.28 | 5.94 | 6.37 | 4.62 | 4.92 | 5.48 | 2.13 | 3.54
AGAACGATGGCACGCTGAGTTGATAGCAGAGTAG | -0.907 | -0.162 | -0.0451 | -0.483 | -0.397 | -0.632 | -1.01 | -0.128
GTACCAAGGTGAATAGGTCGTGGATGAGTAGGCG | 2.29 | 3.12 | 1.51 | -0.652 | 2.44 | 1.91 | 0.648 | -0.0897
CCTACTGGGCCATCAGGTCATTGCTATCAACGTT | 2.55 | 2.04 | 1.77 | 0.254 | 1.37 | 3.24 | 2.94 | 1.62
TCTATTAGTTGAAGGCCAACCGACGAGTCCGTTT | 0.914 | 0.229 | 0.415 | 1.59 | 0.648 | 0.129 | 0.372 | 1.35
ATCGAAAGGTCGACGACGTGAGTATACACCGTTT | 2.21 | 4.04 | 3.8 | 1.3 | 3.94 | 1.73 | -0.597 | 0.228
TAGCTTAGGTCATTGGGCCAGTATAGTACGCATC | 3.1 | 4.29 | 4.56 | 2.23 | 3.26 | 3.37 | 2.15 | 1.36
TGTCAAACTTCAAAGGTAACGTAAGTATCCACAC | 0.582 | 0.654 | 0.586 | -0.455 | 0.655 | 1.1 | -0.0249 | -0.101
CCTACTGGGCCATCAGGTCATTGACATCAACGTT | 2.72 | 1.97 | 2.1 | 0.333 | 1.81 | 3.22 | 3.14 | 1.41
